Gli-Sufu antag: blocks Gli-Sufu signaling in a luciferase reporter; inhibition, % at 5 µM; hit rate 0.74% among 340,000; Sufu-KO-LIGHT fibroblasts, Gli luciferase reporter luminescence;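 active means inhibition above about 55%, limit read from the data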
GalR3 antagonist: blocks the human galanin receptor 3; AID 651719; hit rate 0.44% among 360,000; inhibition, % at 3 µM; HEK293 GalR3-CNG cAMP membrane potential fluorescence; galR3 body fused to GalR1 C-terminus; O60755;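 active means inhibition above the screen-wide average plus 3 SD, cut at about 13% in these data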;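 further: forskolin and galanin both at EC90 stimulate the cells; cAMP rise reported by CNG channel membrane potential dye signal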
Target sequence (O60755 1-299 limits assumed): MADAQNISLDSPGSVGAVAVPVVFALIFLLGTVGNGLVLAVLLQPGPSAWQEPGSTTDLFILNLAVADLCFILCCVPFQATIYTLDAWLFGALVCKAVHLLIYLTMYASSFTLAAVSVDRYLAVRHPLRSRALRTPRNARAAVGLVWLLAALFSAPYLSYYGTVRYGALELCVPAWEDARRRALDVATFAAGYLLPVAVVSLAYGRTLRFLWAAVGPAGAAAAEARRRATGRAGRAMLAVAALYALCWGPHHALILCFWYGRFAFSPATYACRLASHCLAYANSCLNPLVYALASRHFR
NR2F2 inh: blocks human COUP-TFII nuclear receptor. P24468. HEK293T NGFI-A luciferase reporter, luminescence. inhibition, % at 8.6 µM. hit rate 0.7% among 370,000. AID 686940;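 active means inhibition above a per-plate cutoff, mean inhibition of test wells between control levels plus 3 SD, cut at about 38% in these data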;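 further: cells cotransfected with COUP-TFII expression vector driving the NGFI-A reporter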
697 NFkB inh: inhibitors of the PMA/ionomycin-induced NF-kB reporter in 697 B cells. inhibition, % at 4 µM. 697 B-cell NF-kB luciferase reporter, 16 h. AID 435022. hit rate 0.33% among 330,000; in the data active means inhibition above about 35%
Jurkat NFkB inh: inhibitors of the PMA/ionomycin-induced NF-kB reporter in Jurkat cells; PMA/ionomycin-induced NF-kB luciferase reporter, luminescence; inhibition, % at 4 µM; hit rate 0.53% among 330,000; AID 435003; in the data active means inhibition above about 50%
Jurkat NFkB conf: inhibitors of the PMA/ionomycin-induced NF-kB reporter in Jurkat cells, retest | Jurkat NF-kB luciferase, 16 h | inhibition, % at 4 µM | hit rate 27% among 2,700 | shares compounds with Jurkat NFkB inh;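 active means inhibition reaching about 45% at 4 µM in either replicate, limit read from the data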
Of the large screens only hits and unclear results are named; the others gave an inactive call (follow-up assays come after a bar, where shown). Most compounds without a hit are left out; they make up all but 2% or so of the library.

NC(=NCCc1c[nH]c2ccccc12)NC(=O)OCc1ccccc1	none (no result: Gli-Sufu antag, GalR3 antagonist, 697 NFkB inh, Jurkat NFkB inh)
Nc1[nH]c(C(=O)c2ccccc2)c(-c2ccc(Br)cc2)c1C(=O)NCCCN1CCOCC1	none (no result: Gli-Sufu antag, GalR3 antagonist, 697 NFkB inh, Jurkat NFkB inh)
CCN(CCCNC(=O)C1CCC(=O)N1Cc1ccc(C)cc1)c1cccc(C)c1 (stereo not given)	Jurkat NFkB inh 57.1 | Jurkat NFkB conf inactive
COc1ccc(C(=O)c2ccc(N(C)C)cc2)c(OC)c1	Jurkat NFkB inh 67.9 | Jurkat NFkB conf 47.0
CN1CCCN(C(=O)CN2C(=O)CC(C)(C)S(=O)(=O)c3ccccc32)CC1	none (no result: Gli-Sufu antag, GalR3 antagonist, 697 NFkB inh, Jurkat NFkB inh)
CCOc1ccc(N(CC(=O)Nc2c(C)n(C)n(-c3ccccc3)c2=O)S(=O)(=O)c2ccc(C(C)(C)C)cc2)cc1	none (no result: Gli-Sufu antag, GalR3 antagonist, 697 NFkB inh, Jurkat NFkB inh)
COc1ccc(NC(=S)NCCc2ccccc2)c(OC)c1	none
c1cnc(SCCOc2ccc3c(c2)CCC3)nc1	none | Jurkat NFkB conf inactive
O=C(N[C@@H](Cc1ccccc1)C(=O)CCl)OCc1ccccc1	Jurkat NFkB inh 83.1 | Jurkat NFkB conf 47.6
COCCCNC(=O)C[C@H]1C[C@@]2(C(=O)OC)C(=C[C@H](COCc3ccccc3)O[C@@H]2C)N(Cc2cccc3ccccc23)C1=O	none (no result: Gli-Sufu antag, GalR3 antagonist, 697 NFkB inh, Jurkat NFkB inh)
CCC[C@H]1[C@@H](NC(=O)c2ccc(Cl)c(C(F)(F)F)c2)CC[C@@]23CCCN2C(=O)CCC[C@@H]13	none (no result: Gli-Sufu antag, GalR3 antagonist, 697 NFkB inh, Jurkat NFkB inh)
Cc1cc(NC(=O)CSc2nc3ccccc3c(=O)n2C2CCCC2)no1	Jurkat NFkB inh 64.2 | Jurkat NFkB conf 51.3
CCOc1ccc(N(CC(=O)Nc2ccccc2C)S(=O)(=O)c2c(C)noc2C)cc1	Jurkat NFkB inh 58 | Jurkat NFkB conf 46
CCN1/C(=C/c2ccc3ccccc3[n+]2CC)C=Cc2ccccc21	Gli-Sufu antag 92.0, GalR3 antagonist 53.0, NR2F2 inh 74.8, Jurkat NFkB inh 97.0 | Jurkat NFkB conf 71.2
COC(=O)C1CN(Cc2ccc(Cl)cc2)CCS(=O)(=O)N1Cc1cn(Cc2ccc(F)cc2)nn1 (stereo not given)	none (no result: Gli-Sufu antag, GalR3 antagonist, 697 NFkB inh, Jurkat NFkB inh)
Cn1nnnc1Sc1ncnc2scc(-c3ccccc3Br)c12	none
CC(=O)N1CCN(C2=Nc3ccccc3Sc3ccccc32)CC1	none (no result: Gli-Sufu antag, GalR3 antagonist, 697 NFkB inh, Jurkat NFkB inh)
c1ccc(Cn2ccc(-c3cnc(-c4ccccc4)s3)n2)cc1	none | Jurkat NFkB conf inactive
COc1ccc(C(=O)/C=C/Nc2cccc(O)c2)cc1	none | Jurkat NFkB conf inactive
COc1ccccc1C(=O)Nc1nc2cc3c(cc2s1)OCCO3	none (no result: GalR3 antagonist, NR2F2 inh) | Jurkat NFkB conf inactive
O=C(N/N=C\c1c(O)ccc2ccccc12)c1cncc(Br)c1	Gli-Sufu antag 84.7, Jurkat NFkB inh 52.3 | Jurkat NFkB conf 79.2
O=C(CSCC(=O)Nc1ccccc1)N/N=C/c1c(O)ccc2ccccc12	Jurkat NFkB inh 63.0 | Jurkat NFkB conf inactive
Oc1ccc2ccccc2c1N=Nc1ccccc1F	none
Cc1ccc(NC(=O)Cn2nnc(-c3ccccc3F)n2)cc1C	none (no result: Gli-Sufu antag, GalR3 antagonist, 697 NFkB inh, Jurkat NFkB inh)
O=C(CSc1nnc(-c2ccco2)n1-c1ccc(Cl)cc1)Nc1ccccc1-c1ccccc1	none (no result: Gli-Sufu antag, GalR3 antagonist, 697 NFkB inh, Jurkat NFkB inh)
O=C(c1cnccn1)N1CCc2ccccc21	none
Fc1ccccc1CSc1nc2ccccc2[nH]1	none | Jurkat NFkB conf inactive
C[C@H]1[C@@H]2C[C@@]3(O[C@H](c4ccccn4)N=C3C[C@@H]1c1ccccc1)N(Cc1ccncc1)C2=O	none (no result: Gli-Sufu antag, 697 NFkB inh, Jurkat NFkB inh)
COc1ccc(/C=N/NC(=O)c2cccnc2)cc1Cn1nc([N+](=O)[O-])c(Br)c1C	Jurkat NFkB inh 51.8 (no result: Gli-Sufu antag) | Jurkat NFkB conf inactive
CCOC(=O)/C(C#N)=C/c1cc2ccccc2nc1Cl	none
O=C(Nc1ccc(Cl)c(S(=O)(=O)N2CCOCC2)c1)c1ccc(OCC2CCCO2)cc1 (stereo not given)	Jurkat NFkB inh 60.0 (no result: GalR3 antagonist, NR2F2 inh) | Jurkat NFkB conf 64.2
C/C(=N\Nc1ccc2nncn2n1)c1ccccn1	Gli-Sufu antag 74.1, Jurkat NFkB inh 55.2 | Jurkat NFkB conf inactive
COc1cccc(/C=N/NC(=O)CNC(=O)c2cccnc2)c1O	none
Cc1ccc(NCCC(=O)c2cccs2)cc1C	none | Jurkat NFkB conf inactive
Nc1ncn([C@@H]2O[C@H](CO)[C@@H](O)[C@H]2O)c(=O)n1	Jurkat NFkB inh 79.8 | Jurkat NFkB conf 84.7
CCOc1ccc(CCNC(=O)Cc2ccccc2)cc1OCC	none (no result: Gli-Sufu antag, GalR3 antagonist, 697 NFkB inh, Jurkat NFkB inh)
COc1ccc(-c2nc3ccccc3s2)cc1NC(C)=O	none | Jurkat NFkB conf inactive
Cc1cc(-c2n[nH]c(=S)n2N=Cc2ccc(OCc3ccccc3)cc2)n[nH]1	none (no result: Gli-Sufu antag, GalR3 antagonist, 697 NFkB inh, Jurkat NFkB inh)
CCc1ccc(OCC(=O)Nc2ccncc2)c(Br)c1	none
CCCC1=C(C(=O)OCC)C(/C=C/c2ccccc2)n2ncnc2N1 (stereo not given)	Jurkat NFkB inh 53.0 (no result: GalR3 antagonist, NR2F2 inh) | Jurkat NFkB conf inactive
